Assay outcomes deposited in PubChem by National Center for Advancing Translational Sciences (NCATS).
Only some compounds are listed: those with a hit (about 9.9% of all), similar ones and a draw of the others.
MCF10A rereplic: induces DNA re-replication in MCF 10a normal breast cells; MCF 10A DNA re-replication, Hoechst nuclear intensity, 48 h; Potency, µM (series often up to 46.1 µM), inactives show at the top dose activity, positive = re-replication, hits mostly activators; 2.9% of 350,000 active; further: potency means the concentration at half of the fitted maximal effect; % of control where 0% means no effect; nearly all actives have a fitted effect of over 50% in size
SW480 rerep: induces DNA re-replication in SW480 colon adenocarcinoma cells; Potency, µM (titrated, usually from 46.1 µM), for inactives: at the top dose re-replication activation, usual class: activators; SW480 DNA re-replication, Hoechst DNA content imaging, 48 h; 1.8% of 340,000 active; further: potency means the concentration at half of the fitted maximal effect; % of control where 0% means no effect; nearly all actives have a fitted effect of over 55% in size
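250 cells/well; 23 nL cpd via pin tool; 48 hr, 37 C, 5% CO2; Hoechst 40 min; imager read of total nuclear intensity, ex 405/em 500-530 nm.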
KB-3-1 tox: kills parental KB-3-1 adenocarcinoma cells | KB-3-1 viability, CellTiter-Glo ATP luminescence, 72 h | Potency, µM (series often up to 46.1 µM), usual class: cytotoxic | 1.4% of 400,000 active | AID 1347075; further: potency means the concentration at half of the fitted maximal effect; on the % scale 0 is the no-effect control and ±100 the full control effect; nearly all actives have a fitted effect of over 60% in size
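Cytotoxicity measured as CellTiter-Glo luminescence after 72 h at 37 C. Compound titrations were pinned onto drug-naive KB-3-1 parental adenocarcinoma cells grown in DMEM with 10% FBS, and normalized data fitted to concentration-response curves.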
IL1B secr inh: blocks inflammasome-driven IL-1 beta release. THP-1 LPS/ATP IL-1B secretion, AlphaLISA, 16 h; active compounds read low. activity change, % at 57.5 µM. 4.7% of 360,000 active. AID 743279; in the data active means activity change below about -50%; inconclusive means mostly about -30% to -49%; further: on the % scale 0 is the no-effect control and ±100 the full control effect
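THP-1 cells pretreated 1 hr with compounds (up to 57.5 uM final), then stimulated with LPS (250 ng/mL final) plus ATP (1.25 mM final); secreted IL-1B measured by AlphaLISA after 16 hr, decreased signal indicating inhibition.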
KB-V1 MDR tox: KB-V1 MDR subline cytotoxicity; KB-V1 MDR cells viability, CellTiter-Glo, 72 h; Potency, µM (titrated, usually from 46.1 µM), usual class: cytotoxic; 3.4% of 400,000 active; further: potency means the concentration at half of the fitted maximal effect; on the % scale 0 is the no-effect control and ±100 the full control effect; nearly all actives have a fitted effect of over 60% in size
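Cytotoxicity via CellTiter-Glo luminescence after 72 h compound exposure at 37 degrees C. Cells: drug-selected KB-V1 line, DMEM phenol-red free plus 10% FBS. Compounds tested at multiple concentrations; normalized data fitted to concentration-effect curves.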
* marks the source's active call; other numbers are inactive results; i = inactive; ? = inconclusive; . = no result shown; [ ] = dose if it differs, or a comment. Unless noted, the call rests on the fitted dose curve; in most records, active means well fitted curve in the direction sought with a large enough effect; inconclusive means small, poorly fitted or top-dose-only effect, or another doubt; inactive means no such curve, though single readings can be large; an effect the other way counts as inactive or inconclusive.

SMILES	MCF10A rereplic	SW480 rerep	KB-3-1 tox	IL1B secr inh	KB-V1 MDR tox
Cn1cnc([N+](=O)[O-])c1NCc1ccccc1	1%	-13%	i	10	i
CCc1ccc(/C([O-])=C(/C(=S)NCCN2CCOCC2)[n+]2ccccc2)cc1	6.5µM*	-4%	i	-6	i
Nc1nc2nc(-c3ccc(Cl)cc3)cc(C(F)(F)F)n2n1	?	13µM*	i	-5	i
CCn1c(SCC(=O)N/N=C/C=C/c2ccco2)nc2ccccc21	21µM*	16µM*	i	0	i
CC(C)Cn1cnc2c(SCc3ccccc3F)nc(N)nc21	?	-14%	i	-12	?
CC(C)C(NC(=O)c1ccccc1)C(=O)NC1=NCCS1 (centres undefined)	?	8%	i	11	i
Cc1cc(C)n(-c2nc3c(c(=O)[nH]c(=O)n3C)n2CC(O)COc2ccc(Cl)cc2Cl)n1 (centres undefined)	?	?	2.1µM*	116	?
Clc1ccc(Cn2c(-c3cccnc3Cl)nc3ccccc32)c(Cl)c1	16µM*	4%	?	13	23µM*
CC1=CC(C)(C)N2C(=O)C(=Nc3ccc(O)cc3)c3cccc1c32	26%	?	?	-53*	i
CCn1cc(C(=O)NCCCN2CCCC(C)C2)c(=O)c2cc(S(=O)(=O)N3CCc4ccccc4C3)ccc21 (centres undefined)	3%	10%	?	-104*	i
O=C(CCl)N1N=C(c2cccs2)CC1c1ccco1 (centres undefined)	18µM*	12µM*	?	-100*	?
CN(C)CCCN(C(=O)CCS(=O)(=O)c1ccccc1)c1nc2cc3c(cc2s1)OCO3	5.2µM*	?	?	-107*	?
CCCSc1ccc(-c2nn(-c3ccccc3)cc2/C=C(/C#N)C(=O)N2CCOCC2)cc1	-56%	-81%	?	?	23µM*
COc1cccc(NC(=O)CN(C)C(=O)CSc2nc(C)cc(C)n2)c1	-3%	-28%	i	0	i
CC(C)(CO)NC(=O)c1ccc2nc(Cc3cccc(Cl)c3)oc2c1	1%	-2%	i	-3	i
O=C(Nc1ccc(Cl)cn1)c1ccccc1[N+](=O)[O-]	?	15µM*	?	17	?
CCOc1ccccc1NC(=O)CSc1nc(-c2cccs2)cc(C(F)(F)F)n1	.	.	i	.	i
N#Cc1c(-c2ccc3c(c2)OCO3)csc1N	0%	-6%	?	-60*	?
Cc1cc(C(=O)NNc2ccc(C(C)C)cc2)n(C(C)(C)C)n1	30%	-11%	i	25	?
COc1ccc(Cl)cc1/C=N/NC(=O)c1c(-c2ccccc2)noc1C	7%	2%	i	42	i
CCC(C)(NC(=O)c1ccc2c(c1)OCO2)C(=O)NC1CCCCC1 (centres undefined)	-1%	0%	i	-1	i
CCCCC(=O)NS(=O)(=O)c1ccc(N=NN2CCOCC2)cc1	-1%	-12%	i	16	i
CO/N=C/c1ccc(N2CCN(C(=O)c3ccc(F)cc3)CC2)c([N+](=O)[O-])c1	18%	-3%	i	-8	16µM*
COc1ccc(-c2csc(N(CCCN(C)C)C(=O)c3ccc(OC)c(OC)c3)n2)cc1	.	.	i	0	i
NC(=O)C1CCN(CC(=O)NC2CCCc3ccccc32)CC1 (centres undefined)	-4%	-7%	i	8	?
SMILES	MCF10A rereplic	SW480 rerep	KB-3-1 tox	IL1B secr inh	KB-V1 MDR tox
O=C1NC(=O)/C(=C/c2cc3c(cc2Br)OCO3)S1	3%	22%	i	-3	i
COc1cccc(OCC(=O)O/N=C(\N)c2ccncc2)c1	5%	-4%	i	1	i
O=C(Cn1ncc2c3ccccc3n(Cc3cccc(Cl)c3)c2c1=O)NCc1cccs1	.	.	i	.	i
CC(C)Cc1nnc(NC(=O)CN2C(=O)NC3(CC(C)CC(C)(C)C3)C2=O)s1 (centres undefined)	-1%	4%	i	-13	i
Cn1cc(/C=N\O)nc2c(=O)n(-c3ccccc3)c(=O)nc1-2	1%	-6%	i	-4	i
COc1ccc(NCC(=O)Nc2ccc(Cl)cc2C)c(OC)c1	10%	16µM*	i	?	i
COc1ccc(F)c(CN2CCCC(CO)(Cc3cccc(Cl)c3)C2)c1 (centres undefined)	16%	6%	i	-7	i
c1ccc(C[n+]2cccc3c4ccccc4ccc32)cc1	?	8%	?	-60*	i
O=C(COC(=O)CNC(=O)c1ccc(Cl)cc1Cl)NNC(=O)c1ccccc1F	-1%	-2%	i	1	i
CC1CC(C)C(=O)C(C(CC2CC(=O)NC(=O)C2)OC(=O)CC(=O)c2ccccc2)C1 (centres undefined)	?	11%	2.6µM*	3	?
O=C(/C=C/c1ccc2ccccc2n1)N1CCN(c2ccccc2)CC1	-8%	-16%	i	-14	?
CC(=O)Nc1ccc(SC[C@H](Cc2ccccc2)N2CC[C@@H](C(C)(C)C)CCC2=O)cc1	?	-1%	?	-59*	?
CCCCCCn1c(=O)n2n(c1=O)[C@@H]1CN(S(=O)(=O)c3ccc(C)cc3)C[C@]1(O)[C@@H](OC(=O)NCc1ccccc1)C2	.	.	?	-71*	i
CC(=O)N1CCCc2cc(S(=O)(=O)N3CCC(C)CC3)ccc21	-2%	-109%	i	14	21µM*
CCC1CCCCN1C(=O)Cn1c(=O)n(CCCC(=O)NCc2ccco2)c(=O)c2sccc21 (centres undefined)	-2%	-10%	i	-14	i
Cc1ccc(NC(=O)C2CC(=O)Nc3nc4ccccc4n32)c(C)c1 (centres undefined)	-19%	18µM*	i	-1	i
CCc1nnc(NC(=O)c2ccc(S(=O)(=O)N(CC)Cc3ccccc3)cc2)o1	?	23%	?	21	?
CCOC(=O)C1CCCN(C(=O)c2ccc(NC(=O)c3nsc4ccccc34)cc2)C1 (centres undefined)	.	.	i	.	i
Cc1sc2nc(CN3CCC(C)CC3)nc(Cl)c2c1C	15%	19%	.	.	.
COc1ccc(-c2cc(-c3cccs3)nc3sc(C#N)c(N)c23)cc1	16µM*	?	i	-8	?
CCC(=O)Oc1ccc(C/C(=N\O)c2ccc(O)cc2O)o1	15µM*	?	i	-2	i
C=CCn1c(SCc2c(C)noc2C)nc2sc3c(c2c1=O)CCCC3	9.2µM*	?	18µM*	-21	23µM*
CC(NC(=O)/C(=C/c1ccc(OC(F)F)cc1)c1ccccc1)c1ccccc1 (centres undefined)	?	19%	?	-18	6.5µM*
CCN(C[C@H]1N[C@@](Cc2ccccc2)(C(=O)OC)[C@H]2C(=O)N(C)C(=O)[C@@H]12)C(=O)NC(C)C	-1%	8%	i	14	i
CCc1nnc(NC(=O)c2oc3ccc(Br)cc3c2C)s1	21µM*	-4%	i	-17	i
CCCn1c(=O)[nH]c(=O)c2c1nc(-c1cc([N+](=O)[O-])ccc1Cl)n2CCOC	-2%	6%	i	17	i
CCc1cc(C(=O)Nc2ccccc2N2CCOCC2)sc1C	8%	-5%	i	-12	23µM*
COc1ccc(C(=O)/C=C/c2ccc(OC)c(Cn3nnc4ccccc43)c2)cc1	16µM*	.	i	?	?
